According to PubChem BioAssay (EPA / NIEHS):
Where “and” joins values, the source holds several entries; their conditions need not be identical. Equal values may be shown once. Results filed as inconclusive are left out. Where a structure was tested more than once in an assay, its records may differ in their call. Calls of active or inactive are those of the source. The calls were made as follows, unless noted: active = hit-call score of the fitted dose curve at least 0.9, where 1 is the maximum; inactive = score below 0.9.

Legend:
[1] = read-out: Monokine induced gamma interferon (MIG), CXCL9 (gene 4283); experiment: BSK_KF3CT_MIG: BioMAP Diversity Plus: KF3CT Assay for Monokine induced gamma interferon (MIG) Biomarker Activity (AID 2284248); conditions: primary human keratinocytes with fibroblasts
Outline: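 MIG in dosed human skin co-cultures was measured by ELISA at 24 h, relative to DMSO.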

[2] = read-out: Collagen I, COL1A1 (gene 1277); experiment: BSK_hDFCGF_CollagenI: BioMAP Diversity Plus: hDFCGF Assay for Collagen I Biomarker Activity (AID 2284250); conditions: primary human foreskin fibroblasts
Outline: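 Readout: Collagen I by ELISA after 24 h compound treatment of primary human foreskin fibroblasts. Endpoint analysed for increases relative to DMSO; total protein by SRB in parallel wells flagged cytotoxicity.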

[3] = read-out: Interferon-inducible T-cell alpha chemoattractant (ITAC), CXCL11 (gene 6373); experiment: BSK_hDFCGF_ITAC: BioMAP Diversity Plus: hDFCGF Assay for Interferon-inducible T-cell alpha chemoattractant (ITAC) Biomarker Activity (AID 2284251); conditions: primary human foreskin fibroblasts
Outline: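 I-TAC levels were read by ELISA on human dermal foreskin fibroblast primary cultures 24 h after dosing, analysed against DMSO in the positive direction. Cytotoxicity was assessed alongside by sulforhodamine B total-protein staining.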

[4] = read-out: Plasminogen activator inhibitor-1 (PAI1), SERPINE1 (gene 5054); experiment: BSK_KF3CT_PAI1: BioMAP Diversity Plus: KF3CT Assay for Plasminogen activator inhibitor-1 (PAI1) Biomarker Activity (AID 2284252); conditions: primary human keratinocytes with fibroblasts
Outline: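 In this co-culture of primary human keratinocytes and foreskin fibroblasts, PAI-1 was measured by ELISA at 24 h and fitted upward from DMSO.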

[5] = read-out: Interleukin-8 (IL8), CXCL8 (gene 3576); experiment: BSK_KF3CT_IL8: BioMAP Diversity Plus: KF3CT Assay for Interleukin-8 (IL8) Biomarker Activity (AID 2284254); conditions: primary human keratinocytes with fibroblasts
Outline: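 Using parallel SRB-stained cultures to flag overt toxicity, the study quantified IL-8 by ELISA in human keratinocyte–foreskin fibroblast co-cultures 24 h after dosing, with DMSO as negative control and baseline.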

[6] = read-out: Collagen III, COL3A1 (gene 1281); experiment: BSK_MyoF_CollagenIII: BioMAP Diversity Plus: MyoF Assay for Collagen III Biomarker Activity (AID 2284239); conditions: primary human lung fibroblasts
Outline: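 Multiplexed cell assay in lung fibroblasts, harvested at 24 h post-dose. Collagen III detected by ELISA, with positive-direction fitting relative to DMSO vehicle.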

[7] = read-out: Interleukin 17F (IL17F), IL17F (gene 112744); experiment: BSK_BT_xIL17F: BioMAP Diversity Plus: BT Assay for Interleukin 17F (IL17F) Biomarker Activity (AID 2284243); conditions: primary human B cells with PBMC
Outline: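 Luminex readout of IL-17F secretion, 24 h; cells: human B cells with PBMC; positive-direction analysis, DMSO control.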

[8] = read-out: Actin alpha 1 (ACTA1), ACTA1 (gene 58); experiment: BSK_MyoF_ACTA1: BioMAP Diversity Plus: MyoF Assay for Actin alpha 1 (ACTA1) Biomarker Activity (AID 2284244); conditions: primary human lung fibroblasts
Outline: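 MyoF fibroblast system (human lung); a-SMA quantified via ELISA at 24 h; DMSO-normalised, gain-of-signal endpoint.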

[9] = read-out: Interleukin 2 (IL2), IL2 (gene 3558); experiment: BSK_BT_xIL2: BioMAP Diversity Plus: BT Assay for Interleukin 2 (IL2) Biomarker Activity (AID 2284245); conditions: primary human B cells with PBMC
Outline: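 Co-cultures of primary human B cells and PBMC are treated with chemical and sampled at 24 h. IL-2 secretion is quantified by Luminex xMAP, with DMSO-treated wells as baseline.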

[10] = read-out: Basic fibroblast growth factor (bFGF), FGF2 (gene 2247); experiment: BSK_MyoF_bFGF: BioMAP Diversity Plus: MyoF Assay for Basic fibroblast growth factor (bFGF) Biomarker Activity (AID 2284246); conditions: primary human lung fibroblasts
Outline: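 Fibroblasts from human lung, 24 h dosing. bFGF by ELISA; gain of signal over DMSO.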

[11] = read-out: Collagen IV, COL4A1 (gene 1282); experiment: BSK_MyoF_CollagenIV: BioMAP Diversity Plus: MyoF Assay for Collagen IV Biomarker Activity (AID 2284247); conditions: primary human lung fibroblasts
Outline: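 Lung fibroblasts (human primary) treated with chemicals were assayed after 24 h for Collagen IV using an ELISA, with DMSO serving as negative control and baseline for a positive-direction fit.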

[12] = read-out: Plasminogen activator inhibitor-1 (PAI1), SERPINE1 (gene 5054); experiment: BSK_MyoF_PAI1: BioMAP Diversity Plus: MyoF Assay for Plasminogen activator inhibitor-1 (PAI1) Biomarker Activity (AID 2284256); conditions: primary human lung fibroblasts
Outline: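 In this multiplexed primary-cell system, fibroblasts from human lung received compound for 24 h before ELISA detection of PAI-1; overt toxicity was checked by SRB (0.1%, TCA-fixed, 560 nm) in parallel wells.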

[13] = read-out: Interleukin-8 (IL8), CXCL8 (gene 3576); experiment: BSK_MyoF_IL8: BioMAP Diversity Plus: MyoF Assay for Interleukin-8 (IL8) Biomarker Activity (AID 2284261); conditions: primary human lung fibroblasts
Outline: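 DMSO-normalised, upward-fitted IL-8 ELISA signal; human lung fibroblasts, 24 h chemical treatment.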

[14] = CCTE_Mundy_HCI_Cortical_NOG_NeuronCount: CCTE's Neurite Outgrowth Assay in rat cortical cells for Neuron Count, Mundy Lab (AID 2284236; active = hit-call score of the fitted dose curve at least 0.9, where 1 is the maximum;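 also: neurons counted by imaging betaIII-tubulin and Hoechst stained cortical cells; cells exposed to compound for about 48 hours before fixation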)
Outline: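 Read-out: neuron number by high-content imaging of betaIII-tubulin (Alexa Fluor-488) and Hoechst-labelled rat primary cortical cells.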

[15] = CCTE_Mundy_HCI_Cortical_NOG_BPCount: CCTE's Neurite Outgrowth Assay in rat cortical cells for Branch Point Count, Mundy Lab (AID 2284237)
Outline: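 Measured 50.33 h after dosing, this morphology endpoint uses rat primary cortical cultures labelled for betaIII-tubulin. Branch points are quantified by high-content imaging, with DMSO as negative control and baseline.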

[16] = CCTE_Mundy_HCI_hNP1_Casp3_7: CCTE's Caspase-Glo 3/7 Assay in human neuroprogenitor cells for Apoptosis, Mundy Lab (AID 2284240)
Outline: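 Apoptosis is scored by activated caspase-3/7 luminescence in WA09-derived neural progenitor cells, measured 26.5 h after chemical dosing. Values represent gain of signal relative to DMSO vehicle.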

[17] = CCTE_Mundy_HCI_hNP1_CellTiter: CCTE's Cell Titer-Glo 2 Assay in human neuroprogenitor cells for Viability, Mundy Lab (AID 2284241; active = hit-call score of the fitted dose curve at least 0.9, where 1 is the maximum;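 as to AC50: a hit is a drop in ATP luminescence versus DMSO meaning reduced viability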)
Outline: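 Human neural progenitor cells (hNP1, WA09-derived) were plated on poly-L-ornithine/laminin and grown 40 to 44 hours at 37 °C, 5% CO2 before chemical addition. Twenty-four hours later, ATP was measured by CellTiter-Glo luminescence; loss of signal versus DMSO indicates reduced viability.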

[18] = CCTE_Mundy_HCI_Cortical_Synap_Neur_Matur_NeuronCount: CCTE's Synaptogenesis and Neurite Maturation Assay in rat cortical cells for Neuron Count, Mundy Lab (AID 2284242; active = hit-call score of the fitted dose curve at least 0.9, where 1 is the maximum)
Outline: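 Measured at DIV 12: fluorescently labelled neurons (Hoechst nuclei, MAP2) in rat primary cortical cultures, counted by high-content imaging. AraC suppressed glia from DIV 5; DMSO served as negative control.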

Measured: AC50

CO[Si](OC)(OC)c1ccccc1
inactive: [1] | [2] | [3] | [4] | [5]

c1ccc(-c2ccccn2)nc1
inactive: [6] | [8] | [9] | [10] | [11] | [12] | [13]
active: [7] 27.6 µM

Nc1ncn([C@@H]2O[C@H](CO)[C@@H](O)[C@H]2O)c(=O)n1
active: [16] 5.45 µM | [17] 2.78 µM
inactive: [14] | [15] | [17] | [18]

CCCCCCCCc1ccc(Nc2ccc(CCCCCCCC)cc2)cc1
inactive: [6] | [7] | [8] | [9] | [10] | [11] | [12] | [13]

CCCCC/C=C\C/C=C\CCCCCCCC(=O)OC
active: [6] 20 µM | [7] 25.2 µM | [8] 29.4 µM | [9] 28.9 µM
inactive: [10] | [11] | [12] | [13]

Nc1ccc(N)c(Cl)c1
inactive: [1] | [2] | [5]
active: [1] 12.3 µM | [2] 26.7 µM | [3] 23.4 µM and 22.6 µM | [4] 13.1 µM and 26.5 µM

C/C=C\C/C=C/CCCCCCCCOC(C)=O
inactive: [6] | [10] | [11] | [13]
active: [7] 25.5 µM | [8] 31.9 µM | [9] 31.6 µM | [12] 20 µM

CCCCC(CC)COC(=O)c1ccccc1O (stereo unspecified)
inactive: [6] | [7] | [8] | [9] | [10] | [11] | [12] | [13]

CCCCCCCCCCCCCCCC[N+](C)(C)CC
active: [6] 0.967 µM | [7] 2.28 µM | [8] 0.757 µM | [9] 1.26 µM | [10] 8.45 µM | [11] 3.25 µM | [12] 2.65 µM
inactive: [13]

O=Nc1ccc(O)cc1
inactive: [6] | [7] | [8] | [9] | [10] | [11] | [12] | [13]

CCOc1nc(F)cc2nc(S(=O)(=O)Nc3c(Cl)cccc3C(=O)OC)nn12
inactive: [6] | [7] | [8] | [9] | [10] | [11] | [12] | [13]

C=CCOc1c(Br)cc(Br)cc1Br
inactive: [9] | [13]
active: [6] 26.2 µM | [7] 26.8 µM | [8] 24.4 µM | [10] 34 µM | [11] 5.88 µM | [12] 26.6 µM

CCOC(=O)c1ccccc1C(=C1C=C(Br)C(=O)C(Br)=C1)c1cc(Br)c(O)c(Br)c1
inactive: [5]
active: [1] 4.3 µM and 3.96 µM | [2] 3.27 µM | [3] 4.39 µM and 4.49 µM | [4] 3.18 µM and 3.06 µM

CN1C(=O)N(C)C(O)C1O (stereo unspecified)
inactive: [1] | [2] | [3] | [4] | [5]

CC(C)C(=O)C(C)C
inactive: [6] | [7] | [8] | [9] | [10] | [11] | [12] | [13]

O=C(Cl)c1cc(C(=O)Cl)cc(C(=O)Cl)c1
active: [6] 33.2 µM | [7] 29.5 µM | [8] 35.1 µM | [9] 29.7 µM | [10] 36.9 µM | [11] 30 µM | [12] 39.1 µM

CCCCNc1ccc(NCCCC)c2c1C(=O)c1ccccc1C2=O
inactive: [6] | [7] | [8] | [9] | [10] | [11] | [12] | [13]

CC(C)(c1cc(Br)c(OCCO)c(Br)c1)c1cc(Br)c(OCCO)c(Br)c1
active: [6] 7.69 µM | [7] 23.8 µM | [8] 10.7 µM | [9] 18.7 µM | [10] 9.52 µM | [11] 9.43 µM | [12] 9.61 µM | [13] 10.6 µM

CCCCC(CC)COCC1CO1 (stereo unspecified)
inactive: [1] | [2] | [3] | [4] | [5]
